The values that follow come from the OligoGym collection.
Further: reference of the scale not given here.

The target of the first test is AIG1. As to the kind of experiment: pooled miR-30 sensor sort-seq; sequence = guide strand. Conditions: shRNA.
For the sequence TTAAGATGGTTGTAGACCCAAA, the sensor-assay potency score (higher = more potent) is -0.997.
Sequence TTCTTTAACACACAGTGAGGGT displayed a sensor-assay potency score (higher = more potent) of -0.962.
Sequence TAGAGCAGTAAGACAGCAGGAT displayed a sensor-assay potency score (higher = more potent) of 0.285.
Take TAGTTACACAGGATAGAGCAGT: the sensor-assay potency score (higher = more potent) was -0.722.
For TTGGAAACAACTGTATTCTATG, the sensor-assay potency score (higher = more potent) was -0.738.

The next test deals with AK1. The description is as above. As to conditions: shRNA.
The sequence TCCAACACTGTCTCCAGTGGAA had a sensor-assay potency score (higher = more potent) of -1.08.
TGTAATAGGTCTCCAGCCGCTT showed a sensor-assay potency score (higher = more potent) of -0.437.
Regarding ATTGTCGTCCACACGCCCGCTG, the sensor-assay potency score (higher = more potent) was -0.347.
Consider TGCACGATCTTCTCACACTGGG, for which the sensor-assay potency score (higher = more potent) was -0.837.
The same measure, in the same setting: the same measure for TTGACTTTGGCCACCATGGCAT: -0.482; for TTTCCGACAGCTTCTTGCCCCT: -0.367; for TCCACATACAGCAGCAGTGTGG: -1.37.
Still for that read-out and setting: the same measure for ATGATTTCCGACAGCTTCTTGC: -1.06; for TAATAGGTCTCCAGCCGCTTTT: -1.38; for TTGACCTTGCGCACAATGCCAC: -0.47.
Same read-out and setting: in the case of TTGTCGTCCACACGCCCGCTGG it was -1.2.
On to TTGTAATAGGTCTCCAGCCGCT, for which the sensor-assay potency score (higher = more potent) is -0.883.
In turn, TCGCTCAAACTCTTCTCCTTGC yielded a sensor-assay potency score (higher = more potent) of -0.418.
On the same count and under the same terms, the same measure for TACAGCAGCAGTGTGGGCTGTC: 0.332; for TGATGGTCTCCTCATTGTCGTC: -1.72.
The same measure, in the same setting: the same measure for TGTCTCCAGTGGAACCAGCTGC: -0.761.
In turn, TACTTCTGCACGATCTTCTCAC registered a sensor-assay potency score (higher = more potent) of 0.346.
TTTGGAAGTATTGACTTTGGCC came in with a sensor-assay potency score (higher = more potent) of -0.356.
Same read-out and setting: in the case of TAGCCATCAATCAGGAAGCCTT it was -0.92; in that of TTTGATGGTCTCCTCATTGTCG, -0.362.
The same measure, in the same setting: in the case of TTCTCCTTGCTGCACCTCCCGC it was -1.57; in that of TCATTGTCGTCCACACGCCCGC, -0.841; in that of TTGATGGTCTCCTCATTGTCGT, -0.675.
Take TGCGTCCACATACAGCAGCAGT: the sensor-assay potency score (higher = more potent) is -1.67.

The target of a further test is AKR1A1. Described as above. Conditions: shRNA.
Consider TAGTGGGTGGAGTCGTAGCATA, for which the sensor-assay potency score (higher = more potent) was -1.36.
In the case of TAAAGGTGAAGTCAAACACCTT, the sensor-assay potency score (higher = more potent) was -1.29.
Still for that read-out and setting: in the case of TATAGTCCCATCAGCATTCTTG it was -0.715.
Still for that read-out and setting: the same measure for TAAGGGCATACTTAACAGCTGC: -0.729.
TACCTGACCAGGCTCACTCTTC: the sensor-assay potency score (higher = more potent) was -0.753.
The same measure, in the same setting: in the case of TTAACAGCTGCTTTTACCTGAC it was -0.112.
On to TGTCACAAACAGCTCCTCCCGA, for which the sensor-assay potency score (higher = more potent) is -0.337.
On the same count and under the same terms, the same measure for TTGGATGTCACAAACAGCTCCT: 0.145.
Same read-out and setting: in the case of TTAGCTGCTTCATCTCTTCTGG it was -0.107.
The same measure, in the same setting: in the case of TTGATGTTCTGAAGGATTCGAG it was -0.236.
